# Data as given in PubChem BioAssay.
# The source made the active and inactive calls.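 How the source made its calls, unless noted: active means inhibition at or above 50% at 10 µM; inactive means inhibition below 50%.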
# Experiments:
# [1] = inhibitors of TNFa-induced NFkB p65 translocation, primary screen, imaging, HUVEC, MLSMR starter and 10KST1 sets (AID 438;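 active means inhibition above 20% together with a positive visual image hit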;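 further: compound added about 3h40 before a 20 min TNFalpha stimulation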;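 on inhibition: signal is the nuclear over cytoplasmic p65 intensity ratio per well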); conditions: HUVEC TNFa-induced p65 nuclear translocation; cell count: measured here: nuclei count (cytotoxicity indicator), at 2.08 µM; inhibition: at 2 µM, stronger effect = higher value, 0% TNFa-plus-vehicle, 100% no-TNFa wells
# [2] = inhibitors of mutant huntingtin aggregation, primary screen, imaging, exon1htt(103Q)mCFP cells, high-content imaging (AID 483;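 active means visual image review flags a hit and inhibition of aggregation exceeds 20%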;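 further: compound exposure lasted 3 days before fixation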;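 on nuclei count: percent of the per-plate median nuclei count of sample wells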); conditions: exon1htt(103Q)mCFP cell line, aggregate imaging, at 2 µM; inhibition of aggregation: stronger effect = higher value; nuclei count: measured here: cell count, toxicity
# [3] = inhibitors of E-selectin induction by TNFa, primary screen, imaging, HUVEC, immunofluorescence, MLSMR starter and 10KST1 sets (AID 487;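 active means visually confirmed hit in the image check and inhibition above 20%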;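 on inhibition: signal is fraction of cell area covered by stained E-selectin grains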;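 on nuclei count: 100% = median nuclei count of all wells on the same plate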); conditions: HUVEC TNFalpha-induced E-selectin immunofluorescence imaging, at 2 µM; inhibition: stronger effect = higher value; nuclei count: measured here: cell number, toxicity
# [4] = target: Voltage-gated potassium channel subunit beta-2 (Rattus norvegicus) (UniProt P62483); experiment: KvBeta enzyme negative modulators, primary screen, biochemical, NADPH fluorescence (AID 622;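 active means fluorescence slope higher than the sample average by over 3 SD, cut at about -0.22 in these data, passing the limit was not always enough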;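 further: slope of raw intensity against log time taken from 70 to 1610 s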); conditions: recombinant KvBeta, 4-cyanobenzaldehyde reduction, at 10 µM, stronger effect = higher value
# [5] = target: Voltage-gated potassium channel subunit beta-2 (Rattus norvegicus) (UniProt P62483); experiment: KvBeta positive modulators, primary screen, biochemical, NADPH fluorescence (AID 623;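 active means NADPH fluorescence slope more negative than the mean of all samples by about 3 SD, 99.7% confidence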;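 further: fluorescence intensity change per second fitted from 20 to 320 s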); conditions: Recombinant KvBeta, NADPH fluorescence decrease slope, 10 min; at 10 µM; stronger effect = lower value
# [6] = target: Alpha-2C adrenergic receptor (Homo sapiens) (UniProt P18825); experiment: modulators of alpha2C/GIRK thallium flux, primary screen, cell-based, HEK293 alpha2C/GIRK1/2 (AID 624;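 active means fluorescence slope after compound addition differing from the mean of all screened samples at 99.7% confidence, in either direction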;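 further: slope of fluorescence ratio to pre-addition baseline per second over 15 to 24 s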); conditions: thallium flux BTC fluorescence, at 10 µM, actives lie on both sides
# [7] = inhibitors of Sendai virus-induced IRF3 signaling, primary screen, TLR/RLR signaling modifier project, cell-based, Sendai virus stimulus, luciferase, 10K MLSCN set (AID 602276); conditions: HEK293 RL24 IRF3 luciferase reporter, at 10 µM, stronger effect = higher value;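 further: firefly luciferase from ISG56 promoter only with Renilla not read in this screen; 0% = Sendai virus plus DMSO and 100% = medium plus DMSO without virus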
# [8] = inhibitors of poly I:C-induced TLR3 signaling, primary screen, cell-based, poly I:C stimulus, luciferase, 10K MLSCN set (AID 602277;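 active means inhibition of the reporter signal at or above 50%; inactive means inhibition below 50%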); conditions: HEK293-TLR3 RL24 IRF3 luciferase reporter, at 10 µM, stronger effect = higher value
# Chain of Voltage-gated potassium channel subunit beta-2 (Rattus norvegicus) (P62483 whole entry, looked up): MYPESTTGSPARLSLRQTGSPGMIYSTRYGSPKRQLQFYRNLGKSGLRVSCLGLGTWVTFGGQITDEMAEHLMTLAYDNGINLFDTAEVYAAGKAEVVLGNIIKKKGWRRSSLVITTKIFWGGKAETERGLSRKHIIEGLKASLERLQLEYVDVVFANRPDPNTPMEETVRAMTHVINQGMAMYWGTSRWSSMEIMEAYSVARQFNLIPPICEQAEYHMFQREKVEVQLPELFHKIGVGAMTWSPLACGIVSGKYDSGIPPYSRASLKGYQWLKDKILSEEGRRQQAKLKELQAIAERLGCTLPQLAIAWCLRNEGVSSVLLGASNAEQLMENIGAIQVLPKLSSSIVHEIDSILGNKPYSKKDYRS
# Chain of Alpha-2C adrenergic receptor (Homo sapiens) (P18825 whole entry, looked up): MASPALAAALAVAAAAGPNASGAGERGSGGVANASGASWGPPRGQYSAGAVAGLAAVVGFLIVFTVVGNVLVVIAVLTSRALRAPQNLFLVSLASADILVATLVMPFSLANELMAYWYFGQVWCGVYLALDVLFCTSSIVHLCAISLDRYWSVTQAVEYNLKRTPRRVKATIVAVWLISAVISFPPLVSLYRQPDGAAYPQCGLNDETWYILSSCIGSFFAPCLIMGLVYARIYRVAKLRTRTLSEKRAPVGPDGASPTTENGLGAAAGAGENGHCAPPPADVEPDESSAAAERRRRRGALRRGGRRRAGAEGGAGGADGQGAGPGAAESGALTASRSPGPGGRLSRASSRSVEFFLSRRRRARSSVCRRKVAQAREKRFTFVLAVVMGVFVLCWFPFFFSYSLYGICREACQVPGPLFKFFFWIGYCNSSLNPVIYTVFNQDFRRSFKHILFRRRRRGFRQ
Compound,cell count [1],inhibition [1],inhibition of aggregation [2],nuclei count [2],inhibition [3],nuclei count [3],fluorescence slope [4],NADPH fluorescence slope [5],slope [6],inhibition [7],inhibition [8]
O=C(CSc1nc2ccccc2o1)NC(=O)NCc1ccco1,342,-1.8% (inactive),-12.3% (inactive),94.8%,-31.1% (inactive),112%,-0.333 (inactive),-3.3e-05 (inactive),0.00371 (inactive),-2.31% (inactive),12.3% (inactive)
O=C(O)Cn1cc(C(=O)c2ccco2)c2ccccc21,316,16.3% (inactive),3.6% (inactive),108%,30.1% (inactive),104%,-0.487 (inactive),-1.2e-05 (inactive),0.00668 (inactive),0.251% (inactive),8.5% (inactive)
CC(=O)N1c2c(cc(Br)cc2S(=O)(=O)NCC2COc3ccccc3O2)CC1C (stereo not drawn),651,-0.5% (inactive),19.1% (inactive),104%,-47.6% (inactive),116%,-0.53 (inactive),-7.4e-05 (inactive),0.00624 (inactive),13.1% (inactive),10.4% (inactive)
Cc1cc(C(=O)CSc2nc3ccccc3n2CCC#N)c(C)n1Cc1cccs1,440,10.6% (inactive),-70.3% (inactive),102%,-412% (inactive),158%,-0.32 (inactive),-4.6e-05 (inactive),0.00574 (inactive),20.7% (inactive),-7.47% (inactive)
CC(Oc1ccccc1)C(=O)Nc1ccc(S(=O)(=O)NCC2CCCO2)cc1 (stereo not drawn),377,5% (inactive),17.7% (inactive),81.9%,-84.8% (inactive),99.2%,-0.411 (inactive),1.4e-05 (inactive),0.00888 (inactive),20.7% (inactive),98.9% (active)
O=C(CN(Cc1ccc(F)cc1)C(=O)Cn1nnc2ccccc21)NCC1CCCO1 (stereo not drawn),438,-6.8% (inactive),5.8% (inactive),107%,-33% (inactive),84%,-0.434 (inactive),7.2e-05 (inactive),0.00612 (inactive),13.2% (inactive),26.1% (inactive)
Cc1cc2c(c(=O)o1)C(C13C=CC(CC1)C3)C(C#N)=C(N)O2 (stereo not drawn),326,5.3% (inactive),-3.9% (inactive),102%,-56.1% (inactive),118%,-0.499 (inactive),-5.8e-05 (inactive),0.0051 (inactive),5.92% (inactive),13.6% (inactive)
COc1ccc(CCN2C(=O)CCC2(C)C(=O)NCc2cccnc2)cc1OC (stereo not drawn),436,-6% (inactive),5.2% (inactive),103%,-83.9% (inactive),97.9%,-0.602 (inactive),2.6e-06 (inactive),0.0059 (inactive),8.53% (inactive),7.83% (inactive)
Cc1ccc(CC2SC(=O)NC2=O)cc1Cl (stereo not drawn),790,10.4% (inactive),-3% (inactive),97.9%,0% (inactive),119%,-0.488 (inactive),-5.4e-05 (inactive),0.00487 (inactive),10.2% (inactive),12% (inactive)
COc1ccccc1NC(=O)NC1(C(=O)N2CCC(O)CC2)CCCCC1,242,3.9% (inactive),16.6% (inactive),79.3%,1.6% (inactive),94%,-0.605 (inactive),1.9e-06 (inactive),0.00897 (inactive),-0.183% (inactive),2.89% (inactive)
CCOc1ccc2c(c1)n(CO)c(=S)n2CO,677,-26.5% (inactive),4.4% (inactive),68.8%,15.1% (inactive),105%,-0.498 (inactive),-4.8e-05 (inactive),0.00378 (inactive),16.9% (inactive),19.4% (inactive)
O=C(CS(=O)(=O)c1cn(Cc2ccc(Cl)cc2)c2ccccc12)N1CCOCC1,531,4.3% (inactive),37.8% (inactive),91.1%,-8.5% (inactive),110%,-0.504 (inactive),7.7e-07 (inactive),0.00671 (inactive),5.23% (inactive),17.5% (inactive)
Nc1nc(N2CCN(C/C=C/c3ccccc3)CC2)nc2ccccc12,563,7.3% (inactive),2% (inactive),69.5%,-58.8% (inactive),139%,-0.607 (inactive),-2.5e-05 (inactive),0.00297 (inactive),4.65% (inactive),7.48% (inactive)
O=C(NC1CCCCCC1)c1c(F)c(F)c(F)c(F)c1F,448,1.8% (inactive),3.9% (inactive),104%,1.8% (inactive),118%,-0.299 (inactive),-1.4e-05 (inactive),0.00585 (inactive),1.12% (inactive),12.3% (inactive)
CCOC(=O)c1ccc(-n2c(C)nc3c(cnn3-c3ccccc3C)c2=O)cc1,654,6.9% (inactive),-46.9% (inactive),102%,11.9% (inactive),108%,-0.543 (inactive),-6.1e-06 (inactive),0.00553 (inactive),-2.92% (inactive),3.65% (inactive)
COc1ccc(C)cc1NC(=O)c1nnn(Cc2cccc(F)c2)c1N,610,-0.2% (inactive),6.4% (inactive),100%,-31.3% (inactive),127%,-0.513 (inactive),-2.7e-05 (inactive),0.00668 (inactive),40.9% (inactive),1.2% (inactive)
CC1CCC(NC(=O)C2CCN(c3cnccn3)CC2)CC1 (stereo not drawn),579,-52% (inactive),-0.6% (inactive),102%,-108% (inactive),116%,-0.575 (inactive),-6.7e-05 (inactive),0.00693 (inactive),-0.638% (inactive),-2.17% (inactive)
COc1ccc(CC(=O)N2CCOCC2)cc1OC,383,-0.8% (inactive),4.3% (inactive),106%,-53.3% (inactive),111%,-0.428 (inactive),-5.5e-05 (inactive),0.00535 (inactive),15.7% (inactive),26.1% (inactive)
COc1ccc(C(=O)N2CCN(C3CCCCC3)CC2)c(OC)c1,324,-0.9% (inactive),-21.3% (inactive),83.3%,-48.1% (inactive),138%,-0.609 (inactive),-1.5e-05 (inactive),0.00408 (inactive),1% (inactive),12.4% (inactive)
O=C(Nc1ccc(F)cc1F)NC1CC(=O)N(Cc2ccccc2)C1 (stereo not drawn),664,1.6% (inactive),22.4% (inactive),66.3%,4.4% (inactive),103%,-0.571 (inactive),-1.6e-05 (inactive),0.0068 (inactive),-12.5% (inactive),1.35% (inactive)
CCOCC(=O)Nc1ccc(S(=O)(=O)N2CCOCC2)cc1,283,-3.2% (inactive),16.5% (inactive),89.1%,-6.7% (inactive),73.9%,-0.418 (inactive),5.9e-06 (inactive),0.00604 (inactive),12% (inactive),19.7% (inactive)
CCOc1ccc2nc(N3CCC(C(=O)N4CCN(C5CCCCC5)CC4)CC3)sc2c1,594,-0.8% (inactive),-15.4% (inactive),103%,-54% (inactive),107%,-0.553 (inactive),6.2e-06 (inactive),0.00601 (inactive),-54.1% (inactive),-73.6% (inactive)
CCn1nnnc1SCC(=O)Nc1nc(-c2cccs2)cs1,327,-8.9% (inactive),9.4% (inactive),100%,-63.9% (inactive),104%,-0.491 (inactive),-4.6e-05 (inactive),0.00497 (inactive),15.8% (inactive),20.5% (inactive)
COC(=O)NCC(c1cccnc1)N1CCOCC1 (stereo not drawn),605,-11% (inactive),16.6% (inactive),97.8%,-24% (inactive),105%,-0.589 (inactive),-3.5e-05 (inactive),0.0059 (inactive),-1.28% (inactive),16.1% (inactive)
CCC(C)OC(=O)c1[nH]c2c(c1C)C(=O)CC(c1ccc(N(C)C)cc1)C2 (stereo not drawn),717,-3.2% (inactive),-40.7% (inactive),108%,-31.4% (inactive),125%,-0.506 (inactive),-3.4e-06 (inactive),0.00616 (inactive),-57.4% (inactive),-143% (inactive)
O=C(c1cnc2n(c1=O)CCS2)N(C1CCCCC1)C1CCCCC1,649,-6.9% (inactive),6.9% (inactive),97.5%,-47.3% (inactive),122%,-0.42 (inactive),-4.8e-05 (inactive),0.00465 (inactive),11% (inactive),39.3% (inactive)
O=C(CN1C(=O)CSC1=O)Nc1ccc(N2CCOCC2)cc1,700,-1% (inactive),15.2% (inactive),110%,-27.8% (inactive),113%,-0.544 (inactive),-2.2e-05 (inactive),0.00569 (inactive),-8.99% (inactive),-8.78% (inactive)
CN1C(=O)C(O)(CC(=O)c2ccc3c(c2)OCO3)c2ccccc21 (stereo not drawn),340,6% (inactive),-7.9% (inactive),105%,-11.1% (inactive),108%,-0.457 (inactive),6.3e-06 (inactive),0.00347 (inactive),4.81% (inactive),32.2% (inactive)
